This note sets out measurements from PubChem BioAssay AID624330 (Southern Research Specialized Biocontainment Screening …, 2012).

About 2,100 (0.62%) of roughly 340,000 compounds were called active.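 Rule for the calls: active = first-screen hits whose inhibition reached a set limit at any dose in the follow-up dose series; inconclusive = inhibition above the set first-screen limit but never retested; inactive = the rest.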 These entries were drawn from the full list. Measured potencies and affinities stand elsewhere.

In this test the target is Rac GTPase-activating protein 1 (Homo sapiens) (UniProt Q9H0H5). Nature of the test: MgcRacGAP GTPase-activating activity inhibitors, confirmation, biochemical, ADP Hunter fluorescence, primary and confirmatory (AID 624330).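 Note: fluorescence reports GDP produced by GAP-driven GTP hydrolysis.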 Conditions: MgcRacGAP-stimulated Rac1 GTP hydrolysis, at 30 µM, active compounds read high, GST-tagged Rac1 F28L mutant substrate.
Rac GTPase-activating protein 1 (Homo sapiens), sequence (Q9H0H5 whole entry, looked up): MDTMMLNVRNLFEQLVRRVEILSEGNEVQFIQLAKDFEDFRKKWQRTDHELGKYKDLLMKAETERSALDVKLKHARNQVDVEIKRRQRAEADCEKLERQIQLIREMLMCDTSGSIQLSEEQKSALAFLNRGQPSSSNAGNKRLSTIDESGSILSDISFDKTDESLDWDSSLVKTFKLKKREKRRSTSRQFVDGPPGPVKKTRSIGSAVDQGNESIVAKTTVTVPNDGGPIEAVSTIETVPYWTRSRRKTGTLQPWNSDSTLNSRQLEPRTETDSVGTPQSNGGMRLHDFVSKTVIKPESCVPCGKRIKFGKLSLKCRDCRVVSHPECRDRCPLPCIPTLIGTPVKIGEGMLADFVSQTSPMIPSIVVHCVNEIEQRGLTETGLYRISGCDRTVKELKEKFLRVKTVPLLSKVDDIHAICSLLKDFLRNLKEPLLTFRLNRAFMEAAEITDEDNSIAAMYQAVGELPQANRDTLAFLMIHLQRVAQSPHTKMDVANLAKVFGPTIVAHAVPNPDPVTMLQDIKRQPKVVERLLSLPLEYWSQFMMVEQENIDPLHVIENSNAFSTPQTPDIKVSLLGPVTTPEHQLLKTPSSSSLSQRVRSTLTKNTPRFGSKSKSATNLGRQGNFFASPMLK
Turning to `COc1ccc([N+](=O)[O-])cc1N(CC(=O)NCCCOC(C)C)S(C)(=O)=O`, the inhibition was 7.79% (inactive). The result for `Cc1ccc(C)c(NC(=O)C2CCCN(c3cnccn3)C2)c1` (stereo unspecified) reads 14.2% (inactive); that for `C/C(=N\NC(=O)c1cccc(N/N=C(\C)c2ccccc2)c1)c1ccccc1`, 0.42% (inactive); that for `C/C(=N\NC(=O)c1cc(O)ccc1O)c1cccc(NC(=O)c2cccc(Cl)c2)c1`, 25.5% (inactive). For `O=C(CCC1CCCN(C(=O)c2cncs2)C1)NCc1ccc(F)c(F)c1` (stereo unspecified) the value was 4.71% (inactive). For the compound `CC(C)Sc1nc2ccsc2c(=O)[nH]1`, the inhibition was 8.22% (inactive). Turning to `O=C(CC1CCCC1)Nc1ccc(Cl)c(S(=O)(=O)N2CCOCC2)c1`, the inhibition was 1.97% (inactive).

As for `Cc1ccnc(NC(=S)NC(=O)/C=C/c2ccc(Cl)cc2)c1`, the inhibition was 3.91% (inactive).

On to `CCOCCCn1c(SCc2ccccc2)nnc1-c1ccncc1`, for which the inhibition is 7.47% (inactive). On to `CN(C)CCCn1c(SCc2c(Cl)cccc2Cl)nnc1-c1ccncc1`, for which the inhibition was 25.2% (inactive).

In the case of `Cc1cc(C)cc(NC(=O)c2cc3c(=O)n4ccccc4nc3s2)c1`, the inhibition was 7.35% (inactive). `CC(C)(C)NC(=O)COC(=O)c1ccc(Cl)nc1`: the inhibition was 2.54% (inactive). For `COc1ccc([C@H]2CN(c3ccccc3)C(=O)[C@@H]2CC(=O)Nc2ccccc2)cc1` the value was 9.26% (inactive); for `COc1ccc(NC(=O)C[C@H]2C(=O)N(c3ccc(Br)cc3)C[C@@H]2c2ccc(OC)cc2)cc1`, 15.9% (inactive). For the compound `COc1ccc(-c2csc(N(CCCN(C)C)C(=O)c3cc(OC)c(OC)c(OC)c3)n2)cc1`, the inhibition was 4.15% (inactive). As to `O=[N+]([O-])c1ccc2c(c1)Cc1cc(F)ccc1-2`, the inhibition was -1.78% (inactive).

On to `Nc1ccc2c(c1)Cc1cc([N+](=O)[O-])ccc1-2`, for which the inhibition is 14.4% (inactive). On to `O=[N+]([O-])c1ccc(N2CCN(c3ccccc3O)CC2)c(Cl)c1`, for which the inhibition is -5.04% (inactive). For `CC(C)(C)C(=O)N1CCN(c2ccc([N+](=O)[O-])cc2Cl)CC1` the value was 5.07% (inactive); for `Brc1ccc(-c2noc(C3CCCCC3)n2)cc1`, 11.8% (inactive). Turning to `Cc1cc(C)n(-c2cccc(Cl)c2C#N)n1`, the inhibition is 7.18% (inactive).

As to `CCOC(=O)c1c(C)c(C(=O)Nc2ccc(F)cc2)c(C)n1C`, the inhibition was 1.27% (inactive). As to `CCOC(=O)c1sc(C)c2c1NC1(CCCCCC1)NC2=O`, the inhibition is 1.2% (inactive). Turning to `COc1cccc(/C=N/NC(=O)c2cnccn2)c1`, the inhibition is 8.84% (inactive). For `COc1cc(/C=N/NC(=O)c2cnccn2)cc(OC)c1OC` the value was 3.55% (inactive); for `COc1ccc(/C=N/NC(=O)c2cccnc2)cc1O`, 28.2% (inactive). For `COc1cc(OC)c(OC)cc1/C=N/NC(=O)c1cnccn1` the value was 9.21% (inactive). For `CSc1ccccc1NC(=O)CN1CCN(c2ccccn2)CC1` the value was 6.87% (inactive); for `COc1ccc2nc(C)cc(N/N=C/c3ccc(F)cc3)c2c1`, 13.3% (inactive).

Regarding `COc1ccccc1/C=N/Nc1cc(C)nc2ccc(C)cc12`, the inhibition was 14.4% (inactive). `Cc1ccc2nc(C)cc(N/N=C/c3ccccc3O)c2c1`: the inhibition is 9.12% (inactive). For `COc1ccc2nc(C)cc(N/N=C/c3ccccc3)c2c1`, the inhibition is 19.7% (inactive). The result for `COc1ccc(OC)c(S(=O)(=O)N2CCC3(CC2)CC(=O)c2ccccc2O3)c1` reads 8.64% (inactive). For the compound `O=C(Nc1ccc(C(=O)O)cc1)/C(=C\c1ccc2c(c1)OCO2)NC(=O)c1ccccc1`, the inhibition is -1.61% (inactive).

Regarding `O=C(COC(=O)c1ccc([N+](=O)[O-])o1)Nc1ccc(N2CCOCC2)cc1`, the inhibition was 10.6% (inactive).

Take `O=C(O)c1ccc(N(c2ccccc2)c2ccccc2)cc1`: the inhibition is 6.47% (inactive).

As for `C/C(=N\N(c1ccccc1)c1ccccc1)c1ccc(N)cc1`, the inhibition is 18.1% (inactive). For the compound `O=C(CSc1nc2ccc(NC(=O)CSc3nnnn3-c3ccccc3)cc2s1)Nc1ccccc1`, the inhibition is 2.46% (inactive). For `CN(C)c1ccc(C(=O)NN2C(=O)c3ccccc3C2=O)cc1`, the inhibition is 8.64% (inactive). On to `CN(C)c1ccc(C(=O)N2CCCC2)cc1`, for which the inhibition was 3.64% (inactive). With `C[C@@H]1CN([C@@H](C)CO)C(=O)c2cc(Br)cnc2O[C@H]1CN(C)C(=O)c1ccc2c(c1)OCO2`, the inhibition is 13.5% (inactive).

For the compound `Cc1cccc(NC(=O)CCCN=C2NS(=O)(=O)c3ccccc32)c1C`, the inhibition is -1.68% (inactive). `NC(=S)N/N=C/c1ccccc1`: the inhibition was 11.7% (inactive). Regarding `CN(C)c1ccc(C=Nc2ccccc2)cc1`, the inhibition is 0.89% (inactive). Regarding `CN(c1ccccc1)c1ccc(/C=N/NC(=O)CC#N)cc1`, the inhibition was 10.3% (inactive). As for `CCOc1ccc(/C=N/O)cc1`, the inhibition is 5.7% (inactive). Turning to `Cc1ccc(N=Cc2ccc(N(C)C)cc2)cc1`, the inhibition is 3.33% (inactive). For `CCN(CC)c1ccc(/C=N/NC(=O)CC(C)C)cc1` the value was 5.15% (inactive); for `CCN(CC)c1ccc(C=N/C(C#N)=C(\N)C#N)cc1`, 6.79% (inactive); for `CCN(CC)c1ccc(/C=N/NC(=O)C(O)c2ccccc2)cc1` (stereo unspecified), 9.04% (inactive).

Consider `Cc1ccc(SCC(=O)n2nc(C)cc2C)cc1`, for which the inhibition was 3.7% (inactive). For `CSc1nc(NS(=O)(=O)c2ccc(F)cc2F)nn1C`, the inhibition is 6.35% (inactive). In the case of `Cc1ccc(S(=O)(=O)N2CCN(C(=O)Cn3nc(C)c([N+](=O)[O-])c3C)CC2)cc1`, the inhibition is 6.68% (inactive). For the compound `CC(C)Cn1c(N)c(C(=O)COC(=O)COc2cccc(C(F)(F)F)c2)c(=O)n(C)c1=O`, the inhibition was 6.32% (inactive). Regarding `COC1CC(C)NC(=S)N1` (stereo unspecified), the inhibition is 12.9% (inactive). On to `O=C(Cn1nnc2ccccc21)N/N=C/c1ccco1`, for which the inhibition is 10.9% (inactive). The result for `COc1ccc(NC(=O)c2ccc3c(c2)C(=O)N(CC2CCCO2)C3=O)cc1O` (stereo unspecified) reads 0.29% (inactive); that for `O=C(CSc1nnc(-c2ccco2)n1Cc1ccccc1)c1ccccc1`, 13.1% (inactive).

With `O=C(CSc1nnc(-c2ccco2)n1Cc1ccccc1)NCc1ccccc1`, the inhibition was 5.14% (inactive). `O=C(NN=Cc1ccc2c(c1)CCC2)c1ccccc1[N+](=O)[O-]`: the inhibition was 6.28% (inactive). On to `Cc1cc(C)nc(N2N=C(CSc3ccc(Cl)cc3)CC2=O)n1`, for which the inhibition is 3.87% (inactive). In the case of `COc1cccc(C(=O)NNC(=O)Cc2csc(N)n2)c1`, the inhibition is 10.7% (inactive). The result for `CCn1c(SCC(=O)c2[nH]c(C)c(C(C)=O)c2C)nnc1-c1ccccc1` reads 11.9% (inactive); that for `COc1ccc2cc(CN(C)C(=O)CN3C(=O)NC4(CCCC4)C3=O)ccc2c1`, 20.2% (inactive); that for `COc1cc2c(cc1NC(=O)CCC(=O)O)oc1ccccc12`, 17.1% (inactive). `CCCNC(=S)Nc1cc2oc3ccccc3c2cc1OC`: the inhibition is 7.43% (inactive). On to `COc1ccccc1CC(=O)Nc1cc2oc3ccccc3c2cc1OC`, for which the inhibition was 1.63% (inactive).

As for `CNC(=S)Nc1cc2oc3ccccc3c2cc1OC`, the inhibition is 13.3% (inactive).

`NS(=O)(=O)c1ccc(CCNC(=O)c2ccc(Cl)nc2)cc1`: the inhibition was 4.85% (inactive). For `COC(=O)C[C@@H]1C[C@@H]2c3cc(NC(=O)NC4CCCCC4)ccc3O[C@@H]2[C@H](CO)O1` the value was 0.31% (inactive). Take `CC(=O)c1ccc(N2CCN(C(=O)c3ccc(-c4ccccc4)cc3)CC2)cc1`: the inhibition was 6.62% (inactive). As to `CN1c2cccc3cccc(c23)N(C)C1(C)C`, the inhibition is 17.8% (inactive). The result for `CN1c2cccc3cccc(c23)N(C)C1c1cccs1` reads 29.9% (inactive); that for `Cc1[nH]c2ccc(-c3n[nH]c(=S)n3Cc3ccccc3)cc2c1C`, 10.2% (inactive). Turning to `c1ccc(-c2csc(NNC3=NCCCCC3)n2)cc1`, the inhibition was -65.3% (inactive).

Consider `COc1ccc(CNC(=O)c2ccc[nH]2)cc1Cl`, for which the inhibition was -1.95% (inactive). For `COc1cc(-c2n[nH]c(=S)n2-c2ccccc2C(F)(F)F)cc(OC)c1OC` the value was 0.91% (inactive). The result for `CCn1c(C)nc2cc(C(=O)N/N=C/c3ccc(N4CCOCC4)cc3)ccc21` reads 9.18% (inactive). The result for `CCn1c(C)nc2cc(C(=O)N/N=C/c3ccccc3C)ccc21` reads 4.28% (inactive).

Consider `CCn1c(C)nc2cc(C(=O)N/N=C/c3ccccc3)ccc21`, for which the inhibition was 12.6% (inactive). For `CCn1c(C)nc2cc(C(=O)NN=Cc3ccc([N+](=O)[O-])cc3)ccc21`, the inhibition was 8.03% (inactive). As to `CCn1c(C)nc2cc(C(=O)N/N=C/c3ccc(O)c(O)c3O)ccc21`, the inhibition is -97% (inactive).

Turning to `CCn1c(C)nc2cc(C(=O)N/N=C/c3cccc(OC)c3O)ccc21`, the inhibition was 15% (inactive). On to `O=C(O)CCCN1C(=O)c2ccc(Oc3cccc([N+](=O)[O-])c3)cc2C1=O`, for which the inhibition was 1.11% (inactive).

Turning to `Cc1ccc(OCC(=O)NNC(=O)c2ccco2)c(C)c1`, the inhibition was 8.22% (inactive).

Consider `O=C(O)[C@H](CSCc1ccccc1)NS(=O)(=O)c1ccc(F)cc1`, for which the inhibition was 9.02% (inactive). Turning to `CCCCn1c(SCC(=O)Nc2cc(C)[nH]n2)nc2ccsc2c1=O`, the inhibition was 9.99% (inactive). Turning to `CCCCn1c(SCC(=O)c2ccccc2)nc2ccsc2c1=O`, the inhibition is 9.24% (inactive).

Take `C=CCn1c(SCC(=O)NC2CC2)nc2sc(CC)cc2c1=O`: the inhibition is 2.06% (inactive).

For `C=CCn1c(SCC(=O)Nc2cc(C)on2)nc2sc(CC)cc2c1=O`, the inhibition was -5.28% (inactive). With `CN(Cc1ccccc1)C(=O)COC(=O)/C=C/c1ccco1`, the inhibition is 7.88% (inactive). As to `Cc1ccc(NC(=O)Cn2nc(C(=O)O)c3ccccc3c2=O)cc1S(=O)(=O)N1CCOCC1`, the inhibition was 5.1% (inactive). The result for `COc1ccc2c(C)cc3nncn3c2c1` reads 5.43% (inactive). Consider `COc1ccc2c(C)cc3nnnn3c2c1`, for which the inhibition was 7.23% (inactive). In the case of `Nc1ccn([C@@H]2O[C@H](COS(=O)(=O)O)[C@@H](O)[C@H]2O)c(=O)n1`, the inhibition is 9.68% (inactive).

With `COc1cc(CNCc2cccc(OC)c2OC)cc(OC)c1`, the inhibition is 20.9% (inactive). Consider `COCC(C)NCc1cc(Br)ccc1OC` (stereo unspecified), for which the inhibition was 26.2% (inactive). For the compound `COCC(C)NCc1cccc(C)c1` (stereo unspecified), the inhibition was 5.01% (inactive).

Regarding `COc1cccc(CNCc2ccccn2)c1OC`, the inhibition is 8.4% (inactive).

Consider `COc1ccccc1CNCc1ccc(OC)c(OC)c1OC`, for which the inhibition was 20.1% (inactive). In the case of `COc1cccc(CNCc2cccc(Br)c2)c1OC`, the inhibition was 24.4% (inactive).
